Our source for the inhibition values is PubChem BioAssay AID2330 (Broad Institute, 2010).

The campaign covered roughly 37,000 compounds. About 2,800 (7.6%) were called active. Inconclusive results (about 1%) are left out. The sample as a whole holds a higher share of actives than the screen did. A number with no mark means an inactive call. No stated cut-off is given here; in the data, active means inhibition above about 80%; inconclusive means no clear call, values can overlap the other calls; inactive means below that.

As usually defined, the inhibition is the relative decrease from the control value, in per cent.

The assay can be described thus: NOMO-1 AML cell viability reduction, primary screen, STK33 inhibitor project, CellTiter-Glo luminescence (AID 2330). The conditions noted are these: NOMO-1 AML viability, 72 h, stronger effect = higher value, concentration not given here. In general terms: In ATP-based viability assays light output follows the ATP content of the culture.
Turning to `Cc1ccc2nc(-c3ccncc3)cc(C(=O)NCc3ccccn3)c2c1`, the inhibition is 53.9%. In the case of `C[C@@H]1CN([C@H](C)CO)C(=O)c2cccc(NC(=O)c3nc4ccccc4s3)c2O[C@@H]1CN(C)C` it was 6.43%; in that of `C[C@H](CO)N1C[C@H](C)[C@H](CN(C)C)Oc2c(NS(=O)(=O)c3ccc(Cl)cc3)cccc2C1=O`, 17.7%. As for `Cc1ccc(S(=O)(=O)Nc2cccc3c2O[C@@H](CN(C)CC2CCCCC2)[C@H](C)CN([C@@H](C)CO)C3=O)cc1`, the inhibition is 10.5%. Turning to `C[C@@H]1CN([C@@H](C)CO)C(=O)Cc2cc(NC(=O)Cn3cnnn3)ccc2O[C@@H]1CN(C)S(=O)(=O)c1cn(C)cn1`, the inhibition is -10.4%. In the case of `Cc1ccc(NC(=O)CSc2ncnc3sc(C)c(C)c23)cc1` it was 11.3%; in that of `O=C(CCn1cnc2ccccc2c1=O)Nc1cccc(C(F)(F)F)c1`, -23.9%. In the case of `O=C(c1ccccc1Br)N1CCN(c2ccc([N+](=O)[O-])c(NCc3cccnc3)c2)CC1` it was 40.2%.

Turning to `C[C@H](CO)N1C[C@H](C)[C@H](CN(C)CC2CCCCC2)Oc2ccc(NC(=O)CCCCCC(=O)Nc3ccccc3N)cc2CC1=O`, the inhibition is 141% (active). `N#Cc1c(SCC(=O)Nc2ccccc2)ncc2cc3ccccc3nc12`: the inhibition was 110% (active). `N#Cc1c(NC(=O)CCn2cnc3ccccc3c2=O)sc2c1CCCC2`: the inhibition is 27.7%. In the case of `C[C@@H]1CN([C@@H](C)CO)C(=O)c2cccc(NC(=O)C3CC3)c2O[C@@H]1CN(C)Cc1ccccc1` it was 4.47%; in that of `COc1ccc(NC(=O)N(C)C[C@@H]2OCCCC[C@@H](C)Oc3ccc(NS(=O)(=O)c4c(C)noc4C)cc3C(=O)N([C@H](C)CO)C[C@@H]2C)cc1`, 7.62%; in that of `C[C@@H]1CN([C@H](C)CO)C(=O)Cc2cc(NS(C)(=O)=O)ccc2O[C@@H]1CN(C)C(=O)Nc1ccc2c(c1)OCO2`, -3.88%. Next, `COc1ccc(-c2nnc(SCC(=O)O)n2-c2ccccc2)cc1OC`: -16.5%; `COc1cccc(-c2cc(C(F)(F)F)n3nc(C(=O)NCc4ccccn4)cc3n2)c1`: 12.5%; `C[C@@H]1CN([C@H](C)CO)C(=O)c2cccc(NC(=O)Nc3cccc4ccccc34)c2O[C@@H]1CN(C)C(=O)Nc1ccc(F)cc1`: 97% (active).

For `C[C@H]1CN([C@@H](C)CO)C(=O)c2cccc(NS(=O)(=O)c3ccc(Cl)cc3)c2O[C@@H]1CN(C)Cc1ccc(Oc2ccccc2)cc1`, the inhibition is 44.7%. In the case of `COC(=O)c1c(NC(=O)c2cc(-c3ccccn3)nc3ccc(Br)cc23)sc(C(=O)N(C)C)c1C` it was 85.7% (active).

As to `c1ccc2[nH]c(CSc3nc4ccccc4[nH]3)nc2c1`, the inhibition is 6.35%. Take `C[C@@H]1CN([C@H](C)CO)C(=O)Cc2cc(NC(=O)Cc3ccccc3)ccc2O[C@H]1CN(C)Cc1ccc(Oc2ccccc2)cc1`: the inhibition was 13.7%. Take `Cc1ccc(S(=O)(=O)N(C)C[C@@H]2Oc3ccc(NS(=O)(=O)c4c(C)noc4C)cc3CC(=O)N([C@H](C)CO)C[C@H]2C)cc1`: the inhibition was -13.6%.

Take `Cc1ccc(S(=O)(=O)Nc2ccc3c(c2)C(=O)N([C@@H](C)CO)C[C@@H](C)[C@H](CN(C)Cc2ccc(C(F)(F)F)cc2)O3)cc1`: the inhibition is 118% (active). In the case of `C[C@H]1CN([C@@H](C)CO)C(=O)c2cccc(NS(=O)(=O)c3ccc(F)cc3)c2O[C@@H]1CN(C)Cc1ccncc1` it was -1.34%; in that of `C[C@@H]1CN([C@H](C)CO)C(=O)Cc2cc(NS(=O)(=O)c3ccc(Cl)cc3)ccc2O[C@@H]1CN(C)S(=O)(=O)c1ccc(Cl)cc1`, 19.9%. Regarding `Oc1cc2c(cc1O)CN(C(=S)NCCc1ccc(Cl)cc1)CCC2`, the inhibition is 96.6% (active). In the case of `C[C@H](CO)N1C[C@H](C)[C@H](CN(C)Cc2ccc(Oc3ccccc3)cc2)Oc2c(NC(=O)CCCCCC(=O)Nc3ccccc3N)cccc2C1=O` it was 139% (active); in that of `C[C@H](CO)N1C[C@H](C)[C@H](CN(C)Cc2ccc(C(=O)Nc3ccccc3N)cc2)Oc2ccc(NC(=O)Nc3ccccc3)cc2CC1=O`, 141% (active); in that of `C[C@@H]1CN([C@H](C)CO)C(=O)c2cc(NS(=O)(=O)c3cn(C)cn3)ccc2O[C@@H]1CN(C)Cc1ccc(C(=O)Nc2ccccc2N)cc1`, 20.1%. As for `O=C1NC(Cc2c[nH]c3ccccc23)C(=O)N2CCCC12` (stereo not given), the inhibition is 14.5%. As to `Cc1ccc(S(=O)(=O)Nc2cccc3c2O[C@@H](CN(C)S(=O)(=O)c2ccc(C)cc2)[C@H](C)CN([C@@H](C)CO)C3=O)cc1`, the inhibition is 4.36%. In the case of `CC(C)NC(=O)Nc1ccc2c(c1)CC(=O)N([C@H](C)CO)C[C@@H](C)[C@@H](CN(C)C(=O)Nc1ccc3c(c1)OCO3)O2` it was 21.8%. In the case of `CCn1c(SCC(=O)c2ccc(OC)cc2)nnc1-c1ccc(Cl)cc1Cl` it was -7.21%.

As to `C[C@@H]1CN([C@H](C)CO)C(=O)c2cccc(NS(=O)(=O)c3cn(C)cn3)c2O[C@@H]1CN(C)Cc1ccc(C(F)(F)F)cc1`, the inhibition was -20.1%. In the case of `O=C(Cn1cnc([N+](=O)[O-])n1)Nc1c(Cl)cccc1Cl` it was -1.21%; in that of `C[C@H]1CN([C@@H](C)CO)C(=O)c2cccc(NC(=O)C3CCCCC3)c2O[C@H]1CN(C)Cc1ccc(C(F)(F)F)cc1`, 45.9%. In the case of `Cc1sc2ncnc(SCC(=O)Nc3ccccc3)c2c1-c1ccccc1` it was 26.6%; in that of `COc1ccc(CN(C)C[C@H]2Oc3c(NC(=O)c4cnccn4)cccc3C(=O)N([C@H](C)CO)C[C@@H]2C)cc1`, 5.98%; in that of `C[C@@H]1CN([C@@H](C)CO)C(=O)Cc2cc(NC(=O)C3CCCCC3)ccc2O[C@@H]1CN(C)Cc1ccncc1`, 15.8%. Next, `Cc1noc(C)c1NC(=O)N(C)C[C@@H]1Oc2ccc(NS(C)(=O)=O)cc2C(=O)N([C@@H](C)CO)C[C@@H]1C`: -15.6%; `COC(=O)c1cc(OC)c(OC)cc1NC(=O)c1cc(-c2ccc(C)o2)nc2ccccc12`: 92.8% (active). For `Cc1ccc(S(=O)(=O)Nc2ccc3c(c2)C(=O)N([C@H](C)CO)C[C@H](C)[C@H](CN(C)Cc2ccccc2)OCCCC[C@@H](C)O3)cc1`, the inhibition was 45.3%. Regarding `C[C@@H]1CN([C@H](C)CO)C(=O)c2cc(NC(=O)CCN3CCOCC3)ccc2O[C@H]1CN(C)Cc1ccc(Oc2ccccc2)cc1`, the inhibition is 5.92%. Take `Cc1ccc(S(=O)(=O)N(C)C[C@@H]2Oc3c(NC(=O)Nc4c(C)noc4C)cccc3C(=O)N([C@@H](C)CO)C[C@@H]2C)cc1`: the inhibition is 22.7%. In the case of `CC(C)NC(=O)N(C)C[C@H]1Oc2ccc(NS(C)(=O)=O)cc2CC(=O)N([C@@H](C)CO)C[C@@H]1C` it was -17.4%; in that of `O=C(CN(C1CCCCC1)S(=O)(=O)c1ccc(Cl)cc1)Nc1ccccc1C(F)(F)F`, 25.5%; in that of `C[C@H]1CN([C@@H](C)CO)C(=O)c2cc(NC(=O)Nc3ccc4c(c3)OCO4)ccc2O[C@@H]1CN(C)Cc1ccc(Oc2ccccc2)cc1`, 102% (active). Regarding `C[C@H]1CN([C@@H](C)CO)C(=O)c2cccc(NS(=O)(=O)c3cn(C)cn3)c2O[C@@H]1CN(C)C(=O)Nc1ccc(F)cc1`, the inhibition was 7.11%. `COC(=O)C(C)N(C#N)c1nc(C)nc(C)n1` (stereo not given): the inhibition was 113% (active). In the case of `CCCc1nc2c(C)cc(-c3nc4ccccc4n3C)cc2n1Cc1ccc(-c2ccccc2C(=O)O)cc1` it was 0.908%; in that of `CC(C)(C)c1nc(=S)[nH][nH]1`, 17.3%. As to `C[C@@H]1CN([C@H](C)CO)C(=O)Cc2cc(NC(=O)Nc3ccc(C(F)(F)F)cc3)ccc2O[C@@H]1CN(C)S(=O)(=O)c1ccccc1`, the inhibition is 31.7%.

Take `COC(=O)c1cc(C)sc1NC(=S)Nc1ncn(Cc2ccc(F)cc2Cl)n1`: the inhibition was 109% (active). In the case of `C[C@@H]1CN([C@@H](C)CO)C(=O)c2cccc(NC(=O)c3ccc(-c4nccs4)cc3)c2O[C@H]1CN(C)Cc1ccc(Cl)c(Cl)c1` it was 97.3% (active).

For the molecule `COc1ccc(OC)c(NC(=O)CSc2nc(-c3ccccc3)cc(=O)[nH]2)c1`, the inhibition was 5.5%. For `C[C@H](CO)N1C[C@H](C)[C@@H](CN(C)S(=O)(=O)c2ccc(Cl)cc2)Oc2ccc(NS(=O)(=O)c3cn(C)cn3)cc2C1=O`, the inhibition was 13.1%.

For `Cn1nnc2cc(C(=O)N(CCO)c3ccccc3)ccc21`, the inhibition is -5.36%.

As for `CC(=O)Nc1ccc(NC(=O)CC2C(=O)Nc3ccccc3N2C(C)=O)cc1` (stereo not given), the inhibition is -5.07%.

Consider `COc1ccc(CN(C)C[C@H]2Oc3ccc(NS(=O)(=O)c4ccc(Cl)cc4)cc3CC(=O)N([C@@H](C)CO)C[C@H]2C)cc1`, for which the inhibition is 40.8%. Regarding `Oc1cc(O)c2c(c1)OC(c1ccc(O)c(O)c1)C(O)C2` (stereo not given), the inhibition is 6.96%.
